Source: PubChem BioAssay
Shown are actives, neighbours in structure and some others; about 0.96% of the full set was active somewhere.
Resorufin fluor: compound fluoresces in the resorufin spectral region; max dye-equivalent concentration, M; Compound fluorescence, resorufin region 547/598 nm, buffer; hits give high values; 59,000 tested, 0.04% active
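Dye-equivalent concentration values derive from comparing each well's 547/598 nm fluorescence against resorufin standards included on every plate. Incubation was 15 min at room temperature in 100 mM Tris, pH 8.0.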
A647 autofl: A647 region autofluorescence; Compound fluorescence, A647 channel (570/671 nm), Tris buffer; max dye-equivalent concentration, M; 59,000 tested, under 10 active; AID 592
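Spectral profiling of library compounds in pH 8.0 Tris: 15 min room-temperature incubation, single ex/em pair (570/671 nm), response normalized to Alexa 647 equivalents.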
Fluorescein autfl: compound fluoresces in the fluorescein spectral region. Compound autofluorescence, 480/540 nm, fluorescein-equivalent; hits give high values. 59,000 tested, 0.91% active. max fluorescein-equivalent concentration, M; in the data active = max fluorescein-equivalent concentration above about 10 nM; inconclusive = between about 1.1 nM and that limit
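Autofluorescence profiling; 100 mM Tris, pH 8.0; incubation 15 min at RT; ex/em 480/540 nm; result as fluorescein-equivalent concentration.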
A488 autofl: A488 region autofluorescence; max dye equivalency, M; compound autofluorescence, A488 spectral region, dye equivalency; Compound Type: qHTS ECL - MLSMR; AID 591; 59,000 tested, 0.1% active
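Readout is A488 dye-equivalent concentration, calibrated by a per-plate six-point Alexa 488 series. Compounds in 100 mM Tris buffer pH 8.0 were incubated 15 min at room temperature. Plates were imaged using 480 nm excitation/540 nm emission filters.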
Rhodamine autofl: compound fluoresces in the rhodamine spectral region; Rhodamine-region fluorescence, 547/598 nm, Tris buffer; hits give high values; max dye-equivalent concentration, M; 59,000 tested, 0.05% active; AID 594; in the data active = max dye-equivalent concentration above about 11 nM; inconclusive = between about 1.1 nM and that limit
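Intensities are converted to rhodamine-equivalent concentration using a six-point rhodamine standard on each plate. Compounds sit 15 min at room temperature in 100 mM Tris buffer, pH 8.0; read uses the 547/598 nm excitation/emission pair.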
TexasRed autofl: compound fluoresces in the Texas Red spectral region. AID 587. 59,000 tested, 0.06% active. Compound fluorescence, Texas Red channel, 547/618 nm; hits give high values. max dye-equivalent concentration, M; in the data active = max dye-equivalent concentration above about 10 nM; inconclusive = between about 1.1 nM and that limit
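qHTS profiling of intrinsic compound fluorescence; 100 mM Tris pH 8.0; 15 min RT; ex 547 / em 618 nm; response expressed as Texas Red dye-equivalent concentration from six-point plate standard.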
Of the large screens only hits and unclear results are named; the others gave an inactive call. Unless noted, no rule for the calls is given here.

CC(=O)N1CCN(C2=Nc3cccc4cccc2c34)CC1	Fluorescein autfl 2.71e-08M
O=C1c2cccnc2C(=O)N1Cc1ccc(F)cc1	Fluorescein autfl 8.2e-08M, A488 autofl inconclusive
N#Cc1cccc(NC(=O)N2CC3(CCN(C(=O)c4cc(C(F)(F)F)cc(C(F)(F)F)c4)CC3)C2)c1	none
CN(C)c1ccc(/C=C/C(O)=C2/C(=O)N(C)C3(C)CC2c2ccccc2O3)cc1 (stereo not drawn)	Fluorescein autfl 1.6e-08M
COc1ccccc1/C=c1\sc2nc(-c3cccs3)nn2c1=O	none
Nc1ncnc2c1ncn2[C@@H]1CCCO1	none
C=CCn1c(=O)/c(=C/c2ccc(C)o2)s/c1=C(/C#N)C(=O)c1ccccc1	Fluorescein autfl 9.9e-08M, A488 autofl inconclusive
C[C@@](N)(Cc1c[nH]c2ccccc12)C(=O)O	Fluorescein autfl inconclusive
COc1cccc(Nc2ncc3nc(-c4ccc(F)cc4)c(=O)n(CCC#N)c3n2)c1	Fluorescein autfl inconclusive
CC1=C(C#N)C(=O)OC(C)(C)C1	Fluorescein autfl 5e-08M, A488 autofl inconclusive
Clc1ccccc1NN(Cc1ccncc1)c1ccccc1Cl	none
N=c1oc2c3c4c(cc2cc1C(=O)Nc1ccccc1)CCCN4CCC3	Fluorescein autfl 4.7e-07M, A488 autofl 2.5e-08M, Rhodamine autofl inconclusive, TexasRed autofl inconclusive
Nc1ncnc2c1ncn2[C@H]1O[C@@H](CO)[C@@H](O)[C@H]1N	Fluorescein autfl inconclusive
